Molecules are shown by their SMILES. Records with an inconclusive call do not appear. The source made the active and inactive calls. Unless noted, no cut-off is given here; in the data, nearly all actives have AC50 up to about 26 µM.

A short description of assay [1]: compounds altering circadian rhythm period length – cell-based, LOPAC library, luminescence reporter (AID 2774; call rule not given here;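 note: values are relative to mean of DMSO wells on each plate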). Conditions: circadian reporter cells, at 7 µM, actives lie on both sides.
Assay [2] has as its system Aerobactin synthetase IucA (Klebsiella pneumoniae, hypervirulent). As to the kind of experiment: biochemical IucA inhibition screen of LOPAC library by absorbance (AID 1346212; call rule not given here;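 note: 100% = no compound wells and 0% = no enzyme wells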). Conditions: IucA enzyme assay, absorbance (OD) readout; stronger effect = lower value;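 tested at 8 µM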.
The nature of assay [3]: viability loss in pontine glioma line – cell-based, SU-DIPG-XVII, MIPE5.0, CellTiter-Glo, qHTS, dose response (AID 1347060).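 For AC50: cells exposed to compound for 48 hours before viability readout.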 Conditions: CellTiter-Glo ATP luminescence. (In general: ATP-based viability assays read luminescence as a measure of living cells.)
Assay [4] can be described thus: viability loss in pontine glioma line – cell-based, SU-DIPG-XIII, MIPE4.0, CellTiter-Glo, qHTS, dose response (AID 1347061; cut-off not given, nearly all actives have AC50 up to about 37 µM;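 note: cells exposed to compound for 48 hours before readout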). Conditions: CellTiter-Glo ATP luminescence.
Assay [5] is described as follows: viability loss in pontine glioma line – cell-based, JHH-DIPG-1, MIPE4.0, CellTiter-Glo, qHTS, dose response (AID 1347062; cut-off not given, nearly all actives have AC50 up to about 27 µM;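 for AC50: cells exposed to compound for two days before readout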). The conditions noted are these: JHH-DIPG-1 viability, CellTiter-Glo ATP luminescence.
Assay [6] can be described thus: viability loss in pontine glioma line – cell-based, SU-DIPG-IV, MIPE4.0, CellTiter-Glo, qHTS, dose response (AID 1347063; cut-off not given, nearly all actives have AC50 up to about 30 µM;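 note: compound exposure lasted 48 hours before the viability readout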). The conditions noted are these: CellTiter-Glo ATP luminescence.
Assay [7] can be described thus: viability loss in pontine glioma line – cell-based, SU-DIPG-XXV, MIPE5.0, CellTiter-Glo, qHTS, dose response (AID 1347065).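 Note: cells exposed to compound for 48 hours before ATP readout.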 Conditions: CellTiter-Glo ATP luminescence.
Assay [8] in a line: growth inhibition of DIPG cells – cell-based, MIPE4.0 library, CellTiter-Glo luminescence, qHTS (AID 1347066; cut-off not given, nearly all actives have AC50 up to about 30 µM;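 note: cells exposed to compound for 48 hours before readout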). Conditions: SU-DIPG-VI viability, CellTiter-Glo ATP luminescence.
A short description of assay [9]: JHH-DIPG-1 glioma cell viability, MIPE5.0 library, CellTiter-Glo luminescence, qHTS (AID 1347067).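 Note: cells exposed to compound for 48 hours before readout.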 Conditions: JHH-DIPG-1 glioma viability, CellTiter-Glo ATP luminescence.
Assay [10] is described as follows: growth inhibition of DIPG cells – cell-based, MIPE5.0 library, qHTS (AID 1347068; cut-off not given, nearly all actives have IC50 up to about 30 µM;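 for IC50: cells exposed to compound for 48 hours before viability readout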). Conditions: SU-DIPG-XXV viability.
A short description of assay [11]: compounds altering viability of human ES cells (AID 493140; call rule not given here;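 note: cells exposed to compounds for four days before counting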). Conditions: human embryonic stem cell survival screen; stronger effect = higher value.
The nature of assay [12]: P. berghei load reduction in hepatocytes – cell-based, HepG2, luciferase luminescence, HepG2 viability, primary screen (AID 624349; in the data active = parasite load remaining mostly below about 12%, no sharp cut-off; inactive = mostly above about 10%;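 note: 100% = mean of DMSO negative control wells on the same plate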). Conditions: P. berghei liver stage in HepG2, luciferase luminescence, concentration not given here; parasite load remaining: stronger effect = lower value; viability: measured here: HepG2 viability without parasites.
Assay [13] can be described thus: viability loss in pontine glioma line – cell-based, SU-DIPG-XIII, MIPE5.0, CellTiter-Glo, qHTS, dose response (AID 1347064; cut-off not given, nearly all actives have AC50 up to about 23 µM;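 for AC50: cells exposed to compound for 48 hours before the viability read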). Conditions: CellTiter-Glo ATP luminescence.
Assay [14] can be described thus: viability loss with induced miR-34 in A549 – imaging, A549 dox-inducible miR-34, nuclei and caspase counts, primary screen (AID 1347080;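 active = compounds whose cell count with miR-34 switched on is under 0.7 times the count with it off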). The conditions noted are these: A549 miR-34 inducible, Hoechst nuclei count, 48 h.
Assay [15] in a line: MELAS cybrid and Rieske KO viability enhancers – cell-based, MELAS cybrids, Rieske KO mouse fibroblasts, CellTiter-Glo, primary screen (AID 1508586;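 active = mean z-score across replicates of 1.96 or higher in either the MELAS or the Rieske mutant cell line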;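 note: z relative to plate mean and SD of compound and empty wells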). Conditions: low glucose.
Assay [16] concerns Hepatitis C virus NS3 helicase. As to the kind of experiment: blockers of NS3h binding to ssDNA – biochemical, fluorescence polarization, LOPAC1280 library, primary screen (AID 687035; in the data active = inhibition above about 37%). The conditions noted are these: Purified HCV NS3 helicase, Cy5-dT15 ssDNA binding fluorescence polarization; stronger effect = higher value; concentration not given here. (Fluorescence polarisation rises when a labelled molecule tumbles more slowly, as on binding a larger partner.)

Assay [17] can be described thus: compounds altering Cy5-DNA-NS3h complex signal – biochemical, LOPAC1280, artefact control for HCV NS3 helicase inhibitor project (AID 687037; call rule not given here). Conditions: Cy5-DNA-NS3h complex fluorescence interference counterscreen. Background: A counterscreen serves to expose hits that act by an unwanted route or on another target.

Broadly, the remaining activity is the signal under treatment as a percentage of the control signal. Regarding `CCCN(CCC)C(=O)Cc1c(-c2ccc(Cl)cc2)nc2c(Cl)cc(Cl)cn12`, in assay [1], the period change is -0.05 h (inactive). Also, the remaining activity in assay [2] was 120% (inactive).
The matching figures for `N[C@H](CCCCCP(=O)(O)O)C(=O)O`: -0.025 h (inactive) and 114% (inactive).
Turning to `O=C(O)C(=O)c1cn(Cc2ccccc2)c2ccc(-c3ccc(OC(F)(F)F)cc3)cc12`, the molecule was classed as inactive in assay [3], in [4], in assay [5], in assay [6], in [7] and in assay [8]. Besides, the molecule was called inactive in assay [9] and in assay [10].
By viability is commonly meant a per cent measure of how many cells are alive, often set against a control. A word on the AC50: it is the concentration at which the activity in the assay is half-maximal. `C=C[C@H]1CN2CCC1C[C@@H]2[C@@H](O)c1ccnc2ccccc12` (stereo not given in full): in assay [11], the survival is 1.25 (inactive). Also, the parasite load remaining in [12] is 79% (inactive). In assay [12], this molecule yielded a viability of 73.5%. The outcome in assay [3], in assay [5], in assay [13], in assay [7], in assay [9] and in assay [10] was inactive. For the same molecule, the AC50 in assay [4] and in assay [8] was 20.9 µM (active) each time.
With `CC(C)[C@H]1C(=O)N[C@H](CO)Cc2c[nH]c3cccc(c23)N1C`, the molecule was called inactive in assay [3], in [4], in assay [8] and in assay [10].
For `CC1(C)CC(O)CC(C)(C)N1O`, the call in assay [3], in assay [4], in assay [5], in assay [6], in [13] and in assay [7] was inactive. For the same molecule, the call in assay [8], in assay [9] and in assay [10] was inactive. Also, the fold change in assay [14] (stronger effect = lower value, cell number ratio, induced over uninduced) was 0.97 (inactive); in assay [14] (measured here: relative caspase fold change +Dox/-Dox) it was 0.416. In addition, the cell count in assay [14] (measured here: total cells with miR-34 induction, stronger effect = lower value) was determined as 7440; in assay [14] (measured here: total cells without miR-34 induction) it was 7670. Besides, the z-score in [15] (MELAS cybrid survival, CellTiter-Glo 48 h, stronger effect = higher value) was -0.227 (inactive); in assay [15] (Rieske KO mouse fibroblast survival, CellTiter-Glo 72 h) it was -0.223.
Take `O=C1C=CC[C@@H]2[C@H]3CCCN4CCC[C@@H](CN12)[C@@H]34`: the result in assay [3], in assay [4], in assay [13], in [7], in assay [8] and in assay [9] was inactive. Also, in assay [10], the call was inactive.
For the molecule `C[C@]12CC[C@@H]3c4ccc(OC(=O)N(CCCl)CCCl)cc4CC[C@H]3[C@@H]1CC[C@@H]2OP(=O)(O)O`, the molecule was classed as inactive in assay [3], in [4], in assay [5], in assay [6], in assay [13] and in assay [7]. Moreover, the result in assay [8], in assay [9] and in assay [10] was inactive.
The term inhibition denotes the drop in the measured response relative to a control, in per cent. For the molecule `CC12CCC3C(CCC4=C(O)C(=O)CCC43C)C1CCC2=O` (stereo not given), the period change in assay [1] was -0.08 h (inactive). Also, the inhibition in [16] is -3% (inactive). Further, the fluorescence ratio (interference) in assay [17] was 1 (inactive). Besides, the remaining activity in assay [2] is 113% (inactive).
On to `CCOP(=O)(OCC)C(C)NC(=O)N(CCCl)N=O` (stereo not given), for which the outcome in assay [3], in assay [4], in assay [5], in assay [13], in assay [7] and in assay [8] was inactive. Further, the call in [9] and in assay [10] was inactive.
In the case of `COc1ccc2c(c1)/C(=C/c1cnc[nH]1)C(=O)N2`, in assay [12], the parasite load remaining is 16.5% (inactive) and the viability came to 98.5%. The remaining activity in [2] was 119% (inactive).
For `COCC1(CO)C(=O)C2CCN1CC2` (stereo not given), the AC50 in assay [3] is 23.5 µM (active); in assay [4], 20.9 µM (active); in assay [5], 20.9 µM (active); in assay [6] it was 18.7 µM (active); in [13], 8.33 µM (active); in assay [7], 16.6 µM (active). In assay [9], the AC50 is 10.5 µM (active). For the same molecule, the call in assay [10] was inactive.
Turning to `C[C@]12CC[C@H]3[C@@H](CCC4=CC(=O)CC[C@@]43C)[C@@H]1CC[C@@H]2OC(=O)CCC1CCCC1`, the result in assay [3], in assay [5], in [6], in [13], in assay [8] and in [10] was inactive. The AC50 in assay [4] is 23.5 µM (active).
On to `N=C1NC(=O)N2CC12` (stereo not given), for which the molecule was classed as inactive in assay [3], in [4], in assay [13], in [7], in assay [9] and in [10]. Besides, the AC50 in assay [5] was 2.09 µM (active).
For `C[C@@H]1O[C@H](C[N+](C)(C)C)CS1`, the period change in assay [1] was -0.11 h (inactive). Besides, in assay [16], the inhibition is -1% (inactive). Also, the fluorescence ratio (interference) in assay [17] is 1 (inactive). For the same molecule, the remaining activity in [2] is 81.1% (inactive).
Regarding `Clc1ccccc1C(c1ccccc1)(c1ccccc1)n1cccn1`, the AC50 was 23.5 µM (active) in assay [3], 33.2 µM (active) in [7] and 23.5 µM (active) in assay [9]. For the same molecule, the call in assay [4], in [8] and in [10] was inactive.
For the molecule `O=C(Oc1ccc([N+](=O)[O-])cc1)N1CCN(Cc2cccc(Oc3ccccc3)c2)CC1`, the call in [3], in [5], in [13], in [7], in assay [8] and in assay [9] was inactive. The AC50 in assay [4] is 11.8 µM (active).
`COC12C(COC(N)=O)C3=C(C(=O)C(C)=C(N)C3=O)N1CC1C2N1C` (stereo not given): in assay [3], the AC50 is 1.48 µM (active).
The term IC50 denotes the concentration needed to halve the response being measured. On to `CC(C)(O)/C=C\C(=O)[C@](C)(O)[C@H]1[C@H](O)C[C@]2(C)[C@@H]3CC=C4[C@@H](C=C(O)C(=O)C4(C)C)[C@]3(C)C(=O)C[C@@]12C`, for which the AC50 was 0.0661 µM (active) in [3]; 18.7 µM (active) in [4]; 0.105 µM (active) in assay [5]; 0.0296 µM (active) in assay [6]; 0.0525 µM (active) in assay [13]; 0.0295 µM (active) in assay [7]. The AC50 in [8] is 8.33 µM (active); in assay [9], 0.0525 µM (active). For the same molecule, in assay [10], the IC50 is 0.148 µM (active).
For `C/C=C(\C)C(=O)N[C@@H](c1ccccc1)[C@@H](O)C(=O)O[C@H]1C[C@@]2(O)[C@@H](OC(=O)c3ccccc3)[C@@H]3[C@]4(OC(C)=O)CO[C@@H]4C[C@H](O)[C@@]3(C)C(=O)[C@H](OC(C)=O)C(=C1C)C2(C)C`, the concentration at half-maximal activity (AC50) in [3] is 0.0132 µM (active); in assay [7], 0.0235 µM (active). The molecule was called inactive in assay [4], in [5], in assay [6] and in [8].
Regarding `Cc1[nH]nc2ccc(-c3cncc(OC[C@@H](N)Cc4c[nH]c5ccccc45)c3)cc12`, the AC50 in assay [3] was 0.833 µM (active); in assay [4], 4.69 µM (active); in assay [5] it was 0.59 µM (active); in [6] it was 3.72 µM (active); in assay [13] it was 0.742 µM (active); in [7], 0.742 µM (active). Moreover, the AC50 in assay [8] was 14.8 µM (active); in assay [9], 0.525 µM (active). Further, in assay [10], the IC50 was 1.86 µM (active).
With `CC(=O)O[C@@]12CO[C@@H]1C[C@H](O)[C@@]1(C)C(=O)[C@H](O)C3=C(C)[C@@H](O)C[C@@](O)([C@@H](OC(=O)c4ccccc4)[C@H]21)C3(C)C`, the AC50 in assay [3] was 23.5 µM (active). For the same molecule, the outcome in assay [4], in assay [8], in assay [9] and in assay [10] was inactive.
On to `CN[C@@H]1Cc2cccc3[nH]c(=O)n(c23)C1`, for which the call in assay [3], in [4], in [5], in [13], in assay [7] and in assay [8] was inactive. The call in assay [9] and in [10] was inactive.
